Out of some 5,500 compounds screened, about 2,000 (36%) were called active. Inconclusive results (about 18%) are left out. No stated cut-off is given here; in the data, active means normalized growth mostly below about 0.91 (no sharp cut-off); inconclusive means no clear call, values can overlap the other calls; inactive means mostly above about 0.92. Some of the results follow.
Assay: chemical genetic growth profiling, strain panel (AID 1159580);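 further: tested at 20 µM; growth read once vehicle control cultures reached saturation at 30 °C; 1 = growth at the plate median or of vehicle wells; lower values mean less growth of the strain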
Details: growth OD
[1] = S. cerevisiae deletion strains, locus YAL013W, strain DEP1, hits give low values
[2] = S. cerevisiae deletion strains, locus YBR229C, strain ROT2, hits give low values
[3] = S. cerevisiae deletion strains, locus YCL061C, strain MRC1, hits give low values
[4] = S. cerevisiae deletion strains, locus YDL101C, strain DUN1, hits give low values
[5] = S. cerevisiae deletion strains, locus YDL134C, strain PPH21, hits give low values
[6] = S. cerevisiae deletion strains, locus YDR150W, strain NUM1, hits give low values
[7] = S. cerevisiae deletion strains, locus YEL061C, strain CIN8, hits give low values
[8] = S. cerevisiae deletion strains, locus YGR078C, strain PAC10, hits give low values
[9] = S. cerevisiae deletion strains, locus YHR030C, strain SLT2, hits give low values
[10] = S. cerevisiae deletion strains, locus YHR087W, strain rtc3, hits give low values
[11] = S. cerevisiae deletion strains, locus YJR043C, strain POL32, hits give low values
[12] = S. cerevisiae deletion strains, locus YJR075W, strain HOC1, hits give low values
[13] = S. cerevisiae deletion strains, locus YKL190W, strain CNB1, hits give low values
[14] = S. cerevisiae deletion strains, locus YLR039C, strain RIC1, hits give low values
[15] = S. cerevisiae deletion strains, locus YLR058C, strain SHM2 (second series), hits give low values
[16] = S. cerevisiae deletion strains, locus YLR085C, strain ARP6, hits give low values
[17] = S. cerevisiae deletion strains, locus YLR262C, strain YPT6, hits give low values
[18] = S. cerevisiae deletion strains, locus YML094W, strain GIM5, hits give low values
[19] = S. cerevisiae deletion strains, locus YMR219W, strain ESC1, hits give low values
[20] = S. cerevisiae deletion strains, locus YMR263W, strain SAP30, hits give low values
[21] = S. cerevisiae deletion strains, locus YMR307W, strain GAS1, hits give low values
[22] = S. cerevisiae deletion strains, locus YNL153C, strain GIM3, hits give low values
[23] = S. cerevisiae deletion strains, locus YNL298W, strain CLA4 (second series), hits give low values
[24] = S. cerevisiae deletion strains, locus YNL322C, strain KRE1, hits give low values
[25] = S. cerevisiae deletion strains, locus YNR030W, strain Alg12, hits give low values
[26] = S. cerevisiae deletion strains, locus YOL006C, strain TOP1, hits give low values
[27] = S. cerevisiae deletion strains, locus YPL055C, strain LGE1, hits give low values
[28] = S. cerevisiae deletion strains, locus YPL241C, strain CIN2, hits give low values
[29] = S. cerevisiae deletion strains, locus YPR135W, strain CTF4, hits give low values
[30] = S. cerevisiae deletion strains, locus YJL187C, strain SWE1, hits give low values
[31] = S. cerevisiae deletion strains, locus YGR229C, strain SMI1, hits give low values
[32] = S. cerevisiae strains, strain wild type, hits give low values

Measured: normalized growth

c1ccc(-c2ncc3ccccn23)cc1
inactive: [1] 1.01 | [2] 0.988 | [3] 0.985 | [4] 0.975 | [5] 0.967 | [6] 0.974 | [7] 0.989 | [8] 0.998 | [9] 0.843 | [10] 0.999 | [11] 0.99 | [12] 1.03 | [13] 0.996 | [15] 0.991 | [16] 0.9 | [17] 0.926 | [18] 0.936 | [19] 1.01 | [20] 0.971 | [21] 0.711 | [22] 0.979 | [23] 0.95 | [24] 1.01 | [25] 0.981 | [27] 1.03 | [28] 0.928 | [29] 0.753
active: [14] 0.786 | [26] 0.461

O=[N+]([O-])c1cnc2ccccn12
inactive: [1] 1.02 | [2] 1.01 | [4] 1 | [5] 1.03 | [6] 0.964 | [7] 1 | [8] 1.01 | [9] 1.08 | [10] 1.01 | [30] 0.992 | [11] 1.02 | [12] 1.03 | [13] 1.02 | [14] 1.05 | [15] 1.01 | [16] 1.01 | [17] 1.09 | [18] 0.995 | [19] 1.01 | [20] 1.02 | [21] 1.1 | [22] 1.03 | [23] 1.08 | [24] 1.02 | [25] 1.02 | [27] 1.02 | [28] 1.02 | [29] 1.11

CC(=O)OCC(=O)[C@@]1(O)CCC2C3CCC4=CC(=O)C=C[C@]4(C)[C@@]3(Cl)[C@@H](Cl)C[C@@]21C (some centres not stated)
inactive: [9] 0.991 | S. cerevisiae deletion strains, locus YHR079C, strain IRE1, hits give low values 0.991 | S. cerevisiae deletion strains, locus YJL095W, strain BCK1, hits give low values 0.968 | S. cerevisiae deletion strains, locus YJR066W, strain TOR1, hits give low values 0.923 | S. cerevisiae deletion strains, locus YLR113W, strain HOG1, hits give low values 1.06 | S. cerevisiae deletion strains, locus YNL183C, strain NPR1, hits give low values 0.916 | S. cerevisiae deletion strains, locus YOR231W, strain MKK1, hits give low values 0.952 | S. cerevisiae deletion strains, locus YPL256C, strain CLN2, hits give low values 0.99

Cc1nnsc1C(=O)O/N=C1/CCSc2ccc(F)cc21
inactive: [1] 0.975 | [2] 0.969 | [3] 0.994 | [4] 0.967 | [5] 0.982 | [6] 0.973 | [7] 0.943 | [8] 0.973 | [31] 0.983 | [9] 0.775 | [10] 0.966 | [30] 0.996 | [11] 0.984 | [12] 0.994 | [13] 0.98 | [14] 0.848 | [15] 0.985 | [16] 0.856 | [17] 0.878 | [18] 0.932 | [19] 0.988 | [20] 0.989 | S. cerevisiae deletion strains, locus YNL128W, strain TEP1, hits give low values 1 | [22] 0.971 | [23] 0.973 | [24] 0.979 | [25] 0.945 | [26] 0.981 | [27] 0.956 | [28] 0.997 | [29] 0.874 | [32] 0.978

CN(C)/C=C1\CSc2ccc(F)cc2C1=O
inactive: [6] 0.885 | [15] 1.01 | [24] 0.995
active: [1] 0.909 | [2] 0.719 | [3] 0.812 | [4] 0.291 | [5] 0.119 | [7] 0.613 | [8] 0.787 | [31] 0.861 | [9] 0.102 | [10] 0.753 | [11] 0.908 | [12] 0.74 | [13] 0.0876 | [14] 0.429 | [16] 0.154 | [17] 0.517 | [18] 0.658 | [19] 0.821 | [20] 0.903 | [21] 0.291 | [22] 0.852 | [23] 0.415 | [25] 0.119 | [27] 0.787 | [28] 0.103 | [29] 0.303 | [32] 0.491
